Assay results reported in PubChem BioAssay AID1159580 (chemical genetic matrix, 2015).
Several values for one entry are separate records, joined by “and”; a condition that tells them apart may be missing. Equal entries are not always repeated. About 2,000 (36%) of roughly 5,500 compounds were called active. Another 18% or so got no clear call; they are omitted. No stated cut-off is given here; in the data, active means normalized growth mostly below about 0.91 (no sharp cut-off); inconclusive means no clear call, values can overlap the other calls; inactive means mostly above about 0.92. Some of the results follow.

Test: chemical genetic growth profiling, strain panel (AID 1159580);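 further: tested at 20 µM; growth read once vehicle control cultures reached saturation at 30 °C; 1 = growth at the plate median or of vehicle wells; lower values mean less growth of the strain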
Settings: S. cerevisiae deletion strains, growth OD

Measured: normalized growth

CCC(=O)O[C@]1(C(=O)CCl)[C@@H](C)CC2C3CCC4=CC(=O)C=C[C@]4(C)[C@@]3(F)[C@@H](O)C[C@@]21C (stereo not given in full)
inactive: locus YAL013W, strain DEP1, active compounds read low 0.976 | locus YAL021C, strain ccr4, active compounds read low 1.02 | locus YAL026C, strain drs2, active compounds read low 1.02 | locus YAL030W, strain snc1, active compounds read low 1.02 | locus YBL061C, strain skt5, active compounds read low 1.03 | locus YBR009C, strain hhf1, active compounds read low 1.01 | locus YBR021W, strain FUR4, active compounds read low 0.968 | locus YBR023C, strain chs3, active compounds read low 1.02 | locus YBR171W, strain sec66, active compounds read low 1.03 | locus YBR229C, strain ROT2, active compounds read low 0.986 | locus YBR231C, strain swc5, active compounds read low 1.02 | locus YBR279W, strain paf1, active compounds read low 1 | locus YCL011C, strain gbp2, active compounds read low 1.02 | locus YCL016C, strain dcc1, active compounds read low 1.02 | locus YCL029C, strain bik1, active compounds read low 0.96 | locus YCL061C, strain MRC1, active compounds read low 1.03 | locus YCL069W, strain vba3, active compounds read low 1.02 | locus YCR088W, strain abp1, active compounds read low 1.02 | locus YDL005C, strain med2, active compounds read low 1.03 | locus YDL035C, strain GPR1, active compounds read low 0.958 | locus YDL040C, strain nat1, active compounds read low 1.03 | locus YDL074C, strain BRE1, active compounds read low 0.975 | locus YDL101C, strain DUN1, active compounds read low 0.989 | locus YDL134C, strain PPH21, active compounds read low 0.981 | locus YDL185W, strain tfp1, active compounds read low 0.949 | locus YDL192W, strain arf1, active compounds read low 0.982 | locus YDR001C, strain nth1, active compounds read low 1.02 | locus YDR069C, strain doa4, active compounds read low 1.03 | locus YDR101C, strain arx1, active compounds read low 1.01 | locus YDR137W, strain rgp1, active compounds read low 0.99 | locus YDR150W, strain NUM1, active compounds read low 0.975 | locus YDR159W, strain sac3, active compounds read low 1.02 | locus YDR162C, strain NBP2, active compounds read low 0.953 | locus YDR195W, strain ref2 1.02 | locus YDR297W, strain sur2, active compounds read low 1.01 | locus YDR318W, strain mcm21, active compounds read low 0.988 | locus YDR334W, strain swr1, active compounds read low 1.01 | locus YDR335W, strain msn5, active compounds read low 1.02 | locus YDR388W, active compounds read low 0.987 | locus YDR392W, strain spt3, active compounds read low 1.03 | locus YDR502C, strain sam2, active compounds read low 0.963 | locus YEL003W, strain gim4, active compounds read low 1.01 | locus YEL037C, strain rad23, active compounds read low 1.02 | locus YEL061C, strain CIN8 (second series), active compounds read low 1.02 | locus YEL061C, strain CIN8, active compounds read low 0.985 | locus YER015W, strain faa2, active compounds read low 1.01 | locus YER016W, strain bim1, active compounds read low 1.01 | locus YER110C, active compounds read low 0.971 | locus YER111C, strain swi4, active compounds read low 1.02 | locus YER155C, strain BEM2 (second series), active compounds read low 1.07 | locus YER155C, strain BEM2, active compounds read low 0.987 | locus YER167W, strain BCK2, active compounds read low 0.986 | locus YFR010W, strain ubp6, active compounds read low 1.02 | locus YGL078C, strain dbp3, active compounds read low 0.978 | locus YGL086W, strain mad1, active compounds read low 0.973 | locus YGL167C, strain pmr1, active compounds read low 1.03 | locus YGL173C, strain kem1, active compounds read low 1.05 | locus YGL227W, strain vid30, active compounds read low 1.04 | locus YGL240W, strain doc1, active compounds read low 1.02 | locus YGL248W, strain PDE1, active compounds read low 1.02 | locus YGL253W, strain hxk2, active compounds read low 1 | locus YGR078C, strain PAC10, active compounds read low 0.999 | locus YGR135W, strain pre9, active compounds read low 0.974 | locus YGR229C, strain SMI1, active compounds read low 0.971 | locus YGR252W, strain gcn5, active compounds read low 1.04 | locus YHR013C, strain ard1, active compounds read low 1.03 | locus YHR027C, strain rpn1, active compounds read low 1.01 | locus YHR030C, strain SLT2, active compounds read low 0.974 and 0.963 | locus YHR079C, strain IRE1 (second series), active compounds read low 0.98 | locus YHR079C, strain IRE1, active compounds read low 0.957 | locus YHR094C, strain hxt1, active compounds read low 0.972 | locus YHR129C, strain ARP1, active compounds read low 0.993 | locus YHR142W, strain chs7, active compounds read low 1.01 | locus YHR200W, strain rpn10, active compounds read low 0.977 | locus YIL066C, strain RNR3, active compounds read low 0.985 | locus YIL073C, strain SPO22, active compounds read low 0.876 | locus YIL125W, strain kgd1, active compounds read low 0.985 | locus YIR030C, strain dcg1, active compounds read low 0.985 | locus YJL092W, strain hpr5, active compounds read low 1.02 | locus YJL095W, strain BCK1 (second series), active compounds read low 1.03 | locus YJL095W, strain BCK1, active compounds read low 1.05 and 0.971 | locus YJL115W, strain asf1, active compounds read low 1.04 | locus YJL129C, strain trk1, active compounds read low 1.01 | locus YJL134W, strain LCB3, active compounds read low 0.981 | locus YJL154C, strain vps35, active compounds read low 1.01 | locus YJL164C, strain tpk1, active compounds read low 1.03 | locus YJL166W, strain qcr8, active compounds read low 1.03 | locus YJL168C, strain set2, active compounds read low 1 | locus YJL187C, strain SWE1 (second series), active compounds read low 1 | locus YJL187C, strain SWE1, active compounds read low 1.02
